In PubChem BioAssay AID1259415 (National Center for Advancing Translational Sciences (NCATS), 2018):
Among all 410,000 compounds or so, about 18,000 (4.4%) were called active. Inconclusive results (about 7%) are left out. No stated cut-off is given here; in the data, active means activity change below about -60%; inconclusive means no clear call, values can overlap the other calls; inactive means above about -39%. What follows is part of a selection rich in actives, with near analogues and random picks from the rest.
On the % scale 0 is the no-effect control and ±100 the full control effect.

Test: qHTS Assay for inhibitors of the human cytomegalovirus (HCMV)
Details: HFF cells, HCMV-luciferase reporter, 72 h; at 57.5 µM; active compounds read low
Outline: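 Cell-based, HFFs, 1000 cells/well, 16 h 37C; cpds in DMSO + HCMV-luc, MOI 1 PFU/cell; 72 h 37C; OneGlo luminescence after 5 min RT; norm. to buffer vs Salinomycin 10uM.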
In the case of `CC(=O)N1c2ccc(S(=O)(=O)N3CCCC(C(=O)NCc4ccc(Cl)cc4)C3)cc2CC1C` (configuration not stated), the activity change, negative = inhibition is reported as -75.8% (active).
With `O=C(Cn1cc(SCc2cccc(Cl)c2)c2ccccc21)N1CCCCC1` the activity change, negative = inhibition was 24.5% (inactive).
For `CCn1c(-c2ccncc2)n[nH]c1=S`, the activity change, negative = inhibition was -21.8% (inactive).
In the case of `CC(=O)N1Cc2cc(C(=O)NCc3cccc(F)c3)nc(-c3cccc(C4=CCCCC4)c3)c2[C@H]1CCO`, the activity change, negative = inhibition is reported as 3.64% (inactive).
With `Cc1ccc(OCCCCN2CCCCC2)c(Br)c1` the activity change, negative = inhibition was -23.7% (inactive).
For `CCCCCCn1nnc2sc(-c3ccccc3)cc2c1=O`, the activity change, negative = inhibition was 15.8% (inactive).
In the case of `CC(=O)N1CCCc2ccc(NS(=O)(=O)c3ccc(F)cc3F)cc21`, the activity change, negative = inhibition is reported as 51.5% (inactive).
In the case of `CCOc1ccccc1N1CCN(C(=O)c2ccc3[nH]c(C)c(C)c3c2)CC1`, the activity change, negative = inhibition is reported as -4.04% (inactive).
In the case of `O=C(CCNC(=O)c1ccc([N+](=O)[O-])cc1)Nc1ccccc1N1CCOCC1`, the activity change, negative = inhibition is reported as -0.0167% (inactive).
With `CCOc1ccc(S(=O)(=O)N2CCCCC2)cc1NC(=O)CN1CCCC1c1cccs1` (configuration not stated) the activity change, negative = inhibition was -90% (active).
For `COc1ccc(OCc2n[nH]c(=S)n2N)cc1`, the activity change, negative = inhibition was 39.1% (inactive).
For `Cc1cc(C(=O)NC2CCCc3c2cnn3-c2cccc(C)c2C)c(C)o1` (configuration not stated), the activity change, negative = inhibition was -73.8% (active).
With `CCn1c(NC(=O)c2ccccc2)c(-c2cccs2)c(=O)c2ccccc21` the activity change, negative = inhibition was 25.8% (inactive).
In the case of `O=C(NCc1ccncc1)c1cccc(NS(=O)(=O)c2ccc(F)c(F)c2)c1`, the activity change, negative = inhibition is reported as -101% (active).
For `O=C(NC1(C(F)(F)F)NC(=O)N(Cc2cccnc2)C1=O)c1ccccc1Cl` (configuration not stated), the activity change, negative = inhibition was -16% (inactive).
With `Cc1c(Cl)c([N+](=O)[O-])nn1Cc1ccc(C(=O)N/N=C\c2cc(Cl)ccc2O)o1` the activity change, negative = inhibition was -93.7% (active).
With `Cc1ccccc1OCC(=O)Nc1c(C(=O)Nc2ccccc2F)oc2ccccc12` the activity change, negative = inhibition was 11.7% (inactive).
For `O=C(Nc1cccc(Cl)c1)c1csnn1`, the activity change, negative = inhibition was -2.8% (inactive).
In the case of `Oc1cccc2cc(-c3ccncc3)cnc12`, the activity change, negative = inhibition is reported as -101% (active).
With `COc1ccc(NC(=O)N2CCCn3nc(C)cc32)cc1OC` the activity change, negative = inhibition was 9.12% (inactive).
In the case of `CS(=O)(=O)N(CC(=O)N/N=C/c1ccccn1)c1ccc(Oc2ccccc2)cc1`, the activity change, negative = inhibition is reported as -1.4% (inactive).
In the case of `COc1ccc(-c2nc(S(=O)(=O)c3ccccc3)c(N3CCCCC3)o2)cc1`, the activity change, negative = inhibition is reported as -14.3% (inactive).
In the case of `CSc1ncnc2c1ncn2CCCNCc1ccco1`, the activity change, negative = inhibition is reported as 11.8% (inactive).
For `COc1cc(Cl)c(C)cc1NC(=O)CCc1nc2cccnc2n1Cc1cccs1`, the activity change, negative = inhibition was 11% (inactive).
With `CC(OC(=O)/C=C/c1ccccc1)C(=O)Nc1ccc(C(N)=O)cc1` (configuration not stated) the activity change, negative = inhibition was -26.6% (inactive).
In the case of `Cc1oc2ccc(O)c(CN3CCCCC3)c2c1C(=O)Nc1cccc(C(F)(F)F)c1`, the activity change, negative = inhibition is reported as -76.5% (active).
With `O=c1onc(-c2cccs2)n1Cc1ccccc1` the activity change, negative = inhibition was -71.3% (active).
With `Cc1ccc(C)c(-n2c(SCC(=O)O)nc3sc4c(c3c2=O)CCCC4)c1` the activity change, negative = inhibition was -26% (inactive).
In the case of `CCSc1ccccc1C(=O)Nc1ccc2c(c1)OCO2`, the activity change, negative = inhibition is reported as 8.91% (inactive).
In the case of `Cc1cc(Cl)ccc1OCC(=O)N(Cc1ccc(N(C)C)cc1)C1CCS(=O)(=O)C1` (configuration not stated), the activity change, negative = inhibition is reported as 15.4% (inactive).
With `CC1CCCN(C(=O)Cn2c(=O)oc3ccccc32)C1` (configuration not stated) the activity change, negative = inhibition was 12.6% (inactive).
For `Cc1nc(SCCOc2ccc(Cl)cc2)[nH]c(=O)c1Cc1ccccc1`, the activity change, negative = inhibition was -7.29% (inactive).
In the case of `COC(=O)C1CCN(C(=O)NC2CC(=O)N(c3ccc4c(c3)OCCO4)C2)CC1` (configuration not stated), the activity change, negative = inhibition is reported as -8.55% (inactive).
With `O=C(C1CCC1)N1C[C@H]2[C@@H](c3ccccc31)[C@@H](CO)N2C(=O)c1ccccc1F` the activity change, negative = inhibition was 27.8% (inactive).
For `CCOC(=O)C1C(=O)NCC1c1ccccc1` (configuration not stated), the activity change, negative = inhibition was 25.9% (inactive).
With `O=C(COC(=O)CCc1c[nH]c2ccccc12)Nc1cccc(Cl)c1` the activity change, negative = inhibition was -16% (inactive).
With `CCOc1ccc(CNCCSc2nnnn2C)cc1` the activity change, negative = inhibition was -12.8% (inactive).
With `CC(C)(C)OC(=O)N1CCC(c2c(C(=O)Nc3ccc4c(c3)OCO4)cnn2-c2ccccc2)CC1` the activity change, negative = inhibition was -8.71% (inactive).
For `COc1ccc(C(=O)NC2CC(C)(C)NC(C)(C)C2)cc1OC`, the activity change, negative = inhibition was 7.69% (inactive).
In the case of `Cc1ccc(-c2nc3ccccn3c2Nc2c(C)cccc2C)o1`, the activity change, negative = inhibition is reported as -20.4% (inactive).
In the case of `Cc1cc(C)cc(NS(=O)(=O)c2ccc(-c3cc(C)no3)s2)c1`, the activity change, negative = inhibition is reported as 0% (inactive).
In the case of `O=C(c1[nH]ncc1-c1ccc(Cl)cc1)C1CO1` (configuration not stated), the activity change, negative = inhibition is reported as -78.7% (active).
In the case of `O=C(NC1=CC(=O)c2ccccc2C1=O)c1ccccc1`, the activity change, negative = inhibition is reported as -66.1% (active).
In the case of `COc1cc(CC(=O)Nc2nc(-c3ccc(F)c(F)c3)cs2)cc(OC)c1OC`, the activity change, negative = inhibition is reported as -77.3% (active).
For `O=C(NC1CCN(Cc2ccccc2)CC1)c1ccc(Cn2c(=O)c3ccccc3n(Cc3cccc(F)c3)c2=O)cc1`, the activity change, negative = inhibition was -15.8% (inactive).
In the case of `CCc1ccccc1NC(=S)N(CCN1CCCCCC1)Cc1ccco1`, the activity change, negative = inhibition is reported as 29.5% (inactive).
With `COc1cccc(NC(=S)NC(=O)c2c(Cl)c(C)nn2C)c1` the activity change, negative = inhibition was 12.6% (inactive).
In the case of `Cc1ccc(Nc2ccc3cc(S(=O)(=O)N4CCCCC4)ccc3n2)cc1F`, the activity change, negative = inhibition is reported as -90.2% (active).
In the case of `c1ccc(Cc2nn3c(Cn4cnc5ccccc54)nnc3s2)cc1`, the activity change, negative = inhibition is reported as -65.2% (active).
With `Cc1cccc(N2CCN(S(=O)(=O)c3ccc(-c4cc(C)no4)s3)CC2C)c1` (configuration not stated) the activity change, negative = inhibition was 15.2% (inactive).
In the case of `O=C(O)c1ccc(Cn2c(SCc3ccc(F)cc3)nc3ccncc32)cc1`, the activity change, negative = inhibition is reported as 0.974% (inactive).
With `O=C(NCc1cc(F)cc(C(F)(F)F)c1)C1CCC(=O)N(C2CCCC2)C1` (configuration not stated) the activity change, negative = inhibition was 8.32% (inactive).
In the case of `Fc1ccc(Nc2nnns2)cc1`, the activity change, negative = inhibition is reported as 21.3% (inactive).
In the case of `CCOC(=O)c1c(S(=O)(=O)N2CCC(C(=O)NCc3ccccc3OC)CC2)c(C)n(C)c1C`, the activity change, negative = inhibition is reported as 9.09% (inactive).
With `CCn1cc(C(=O)N2CC=C(c3ccccc3)CC2)c(=O)c2ccc(C)nc21` the activity change, negative = inhibition was -108% (active).
In the case of `COc1ccccc1-c1n[nH]nc1C1=CC(=O)CC(C)(C)C1`, the activity change, negative = inhibition is reported as -4.89% (inactive).
In the case of `Cc1csc2nc(COc3ccc(NC(=O)COc4ccccc4)cc3)cc(=O)n12`, the activity change, negative = inhibition is reported as -18.6% (inactive).
In the case of `CCn1c(-c2cc(OC)ccc2OC)csc1=Nc1c(C)n(C)n(-c2ccccc2)c1=O`, the activity change, negative = inhibition is reported as -25.8% (inactive).
In the case of `Fc1ccc(OCc2nn3c(Cn4nnc5ccccc54)nnc3s2)cc1`, the activity change, negative = inhibition is reported as -1.96% (inactive).
With `O=C(NN=CC=Cc1ccccc1)C(O)C(O)C(=O)NN=CC=Cc1ccccc1` (configuration not stated) the activity change, negative = inhibition was -99% (active).
For `CC(C)N1CCc2c(sc(NC(=O)Cc3ccccc3)c2C#N)C1`, the activity change, negative = inhibition was -9.26% (inactive).
For `Cn1c(=O)c2c(n3c4ccccc4nc13)NC(=O)CC2c1cccc(Cl)c1` (configuration not stated), the activity change, negative = inhibition was 1.23% (inactive).
With `COc1ccccc1CNC(=O)NCc1noc2ccc(C)cc12` the activity change, negative = inhibition was -4.73% (inactive).
In the case of `COC(=O)c1ccccc1NC(=O)c1cncc(Br)c1`, the activity change, negative = inhibition is reported as -30.4% (inactive).
In the case of `COc1ccc(N2CCN(C(=S)Nc3ccc(S(N)(=O)=O)cc3)CC2)cc1`, the activity change, negative = inhibition is reported as 9.64% (inactive).
For `CCn1c(=O)c2cc(C(=O)NCCc3ccc(Cl)cc3)sc2c2ccccc21`, the activity change, negative = inhibition was -0.35% (inactive).
For `COc1cccc(CNC(=O)C2CCCN(c3ncnc4c3nc3n4CCCCC3)C2)c1` (configuration not stated), the activity change, negative = inhibition was -15.7% (inactive).
In the case of `CC1(C(=O)Nc2ccc3c(c2)OCCO3)CCN1C(=O)Cc1cc(F)ccc1F` (configuration not stated), the activity change, negative = inhibition is reported as 20.3% (inactive).
With `Cc1c(NS(=O)(=O)c2cccc(C(=O)Nc3ccc(SC(F)F)cc3)c2)c(=O)n(-c2ccccc2)n1C` the activity change, negative = inhibition was -2.26% (inactive).
In the case of `N#C/C(=C(\O)C(F)(F)F)c1nnc2n1CCCCC2`, the activity change, negative = inhibition is reported as -0.374% (inactive).
For `Cc1ccc(S(=O)(=O)n2nc(-c3ccc(Cl)cc3)nc2NCc2ccccc2)cc1`, the activity change, negative = inhibition was 8.1% (inactive).
With `COc1cc(NC(=O)Nc2ccc(C)cc2)cc([N+](=O)[O-])c1` the activity change, negative = inhibition was -63.5% (active).
In the case of `Cc1cc(C)n2nc(C(=O)Oc3ccc4c(c3)OCO4)nc2n1`, the activity change, negative = inhibition is reported as 12.7% (inactive).
For `CCc1nccn1S(=O)(=O)c1cc(Br)ccc1Br`, the activity change, negative = inhibition was 3.85% (inactive).
With `CCOC(=O)c1ccc(CSc2nnc3cc(C)c4ccccc4n23)cc1` the activity change, negative = inhibition was 0.725% (inactive).
With `CCOC(=O)c1c(SCC(=O)Nc2cccc(C)c2C)nc(=O)[nH]c1C` the activity change, negative = inhibition was -0.768% (inactive).
In the case of `Cc1nnc(SCc2nc3ccccc3nc2C)s1`, the activity change, negative = inhibition is reported as 32.2% (inactive).
With `C/C(N)=C(/C#N)C(=O)COC(=O)CNS(=O)(=O)c1ccc(C)cc1` the activity change, negative = inhibition was -80.1% (active).
In the case of `Cn1c(=O)sc2cc(NS(=O)(=O)c3ccc(C(C)(C)C)cc3)ccc21`, the activity change, negative = inhibition is reported as -1.79% (inactive).
With `COc1ccc(NC(=O)N(C)C[C@@H]2OCCCC[C@@H](C)Oc3ccc(NC(=O)NC4CCCCC4)cc3C(=O)N([C@H](C)CO)C[C@@H]2C)cc1` the activity change, negative = inhibition was 1.75% (inactive).
In the case of `CCOc1ccccc1C(=O)NC1(C(F)(F)F)NC(=O)N(CCc2ccc(OC)c(OC)c2)C1=O` (configuration not stated), the activity change, negative = inhibition is reported as -4.49% (inactive).
For `COc1cc(C(=O)Nc2ccc(OCc3cc(=O)n4ccc(C)cc4n3)cc2)cc(OC)c1OC`, the activity change, negative = inhibition was 58.3% (inactive).
